In PubChem BioAssay (NCI):
The panel holds about 83,000 compounds, 20% with a hit somewhere; the sample as a whole holds those more often.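 Single-concentration screen, 48 h exposure, 96-well plates. Endpoint: percent growth. Below 10 = active.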 Unmarked numbers belong to inactive results. Activity calls are given as the source filed them.

These compounds were tested on MDA-MB-468 breast (assay: NCI-60 one-dose screen, 48 h (100 = growth as untreated, 0 = no growth, -100 = all killed)). Conditions: 10 µM unless noted.

| Structure (SMILES) | growth |
| --- | --- |
| Cc1cc(C)c2sc(=O)n(Cc3nnc(SCCC(=O)O)o3)c2n1 | 110% |
| C=CC(=O)Nc1ccc2ncnc(Nc3cccc(NS(=O)(=O)CCC)c3Cl)c2c1 | -31.9% (active) |
| O=S(=O)(O)c1cccc(Nc2ccc3ccccc3c2)c1 | 105% |
| CC(C)C1=CC2=C(C=O)C[C@@H]3[C@](C)(CCC[C@@]3(C)C(=O)OCC#CCN3CCCC3)[C@H]2CC1 | 51.3% |
| CCCNc1nc2ccccc2c2c1S(=O)(=O)c1ccc(Cl)cc1C2=O | 3.32% (active) |
| CCOC(=O)n1cc(C2=C(c3cn(C)c4ccccc34)COC2=O)c2ccccc21 | 29.5% |
| COC(=O)C(=Cc1ccccc1[N+](=O)[O-])C(=O)OC | 20.2% |
| NCCCNc1nc2ccccc2c2c(=O)c3cc(F)cc(F)c3sc12 | 70.3% |
| CCCCN(CCCC)CCCOC(=O)c1ccc(N)cc1 | 47.5% |
| N#Cc1c(-c2cccc(Cl)c2)cc(-c2cccc(Cl)c2)[nH]c1=O | 73.2% |
| O=C(N/N=C/c1ccc([N+](=O)[O-])o1)c1[nH]c2ccc(Br)cc2c1-c1ccccc1 | 24.8% |
